Structures can show the parent of a compound that is named as a salt.

The source of these data is the supplement of paper PMC12532568.

This test concerns Danio rerio larvae Tg(actc1b:ZsGreen-LC3), 3 dpf. Kind of test: LC3 puncta relative area vs vehicle, without NH4Cl (log2 fold change); higher = more autophagosomes. To be noted: 10 µM; treatment time 16 h; NH4Cl: none. As to the method: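 Transgenic Tg(actc1b:ZsGreen-map1lc3) zebrafish larvae (2 dpf) were treated for 16 h with Tocris library compounds at 10 µM (n = 12 larvae per compound). Skeletal-muscle LC3 puncta area relative to body area was measured by high-content confocal imaging before and after 4 h of 100 mM NH4Cl (autophagic flux), normalised to vehicle (DMSO), and reported as log2 fold change.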
On to `CO[C@]12C[C@@H](COC(=O)c3cncc(Br)c3)CN(C)[C@@H]1Cc1cn(C)c3cccc2c13` [Nicergoline], for which the “LC3 puncta (log2)” value amounted to 0.51.

For `CCCN(CCC)C1CCc2ccc(O)cc2C1` (configuration not stated) [7-Hydroxy-DPAT hydrobromide], the “LC3 puncta (log2)” value is -0.0217.

In the case of `O=C1NCN(c2ccccc2)C12CCN(CC1COc3ccccc3O1)CC2` (configuration not stated) [Spiroxatrine], the “LC3 puncta (log2)” value is 0.423.

`Cn1cnc(CCN)c1` [N?-Methylhistamine dihydrochloride]: the “LC3 puncta (log2)” value is 0.287.

Turning to `CS(=O)(=O)Nc1ccc(Cc2noc(-c3ccc4[nH]cc(CCN)c4c3)n2)cc1`, the “LC3 puncta (log2)” value turned out to be 0.431.

As to `CN1[C@@H]2CC[C@H]1C[C@@H](OC(=O)c1cc(Cl)cc(Cl)c1)C2`, the “LC3 puncta (log2)” value came out at 0.263.

Regarding `O=C(O)/C=C/CO` [trans-4-Hydroxycrotonic acid], the “LC3 puncta (log2)” value was -0.0373.

For `N=C(N)NN` [Aminoguanidine hydrochloride], the “LC3 puncta (log2)” value was found to be 0.471.

With `N=C(NCc1ccc(Cl)cc1)SCCCc1c[nH]cn1` [Clobenpropit dihydrobromide], the “LC3 puncta (log2)” value was 0.454.

With `CCCN(CCC)C1CCc2cccc(O)c2C1` (configuration not stated) [8-Hydroxy-DPAT hydrobromide], the “LC3 puncta (log2)” value came to 0.14.

Turning to `COc1ccc(C(=O)N2CCCC2=O)cc1` [Aniracetam], the “LC3 puncta (log2)” value was found to be 0.228.

Take `c1ccc2nc(N3CCNCC3)ccc2c1` [Quipazine dimaleate]: the “LC3 puncta (log2)” value was 0.115.

Turning to `CCCN(C/C=C/I)C1CCc2ccc(O)cc2C1` (configuration not stated) [7-Hydroxy-PIPAT maleate], the “LC3 puncta (log2)” value is -0.263.

Take `c1ccc(C2CNCc3ccccc32)cc1` (configuration not stated) [4-Phenyl-1,2,3,4-tetrahydroisoquinoline hydrochloride]: the “LC3 puncta (log2)” value was found to be 0.365.

For the compound `c1ccc(CCCCN2CCC(c3ccccc3)CC2)cc1` [4-PPBP maleate], the “LC3 puncta (log2)” value came out at 0.0152.

Regarding `CCCN[C@@H]1CCc2c(OC)cccc2[C@@H]1C` [(+)-AJ 76 hydrochloride], the “LC3 puncta (log2)” value was 0.121.

Consider `S=C(NC1CCCCC1)N1CCC(c2cnc[nH]2)CC1` [Thioperamide], for which the “LC3 puncta (log2)” value was found to be 0.0474.

Take `O=C(CCCN1CCC2(CC1)C(=O)N(Cc1cccc(F)c1)CN2c1ccccc1)c1ccc(F)cc1` [3'-Fluorobenzylspiperone maleate]: the “LC3 puncta (log2)” value was determined as 0.503.

Consider `C[C@H](N)Cc1cnc[nH]1`, for which the “LC3 puncta (log2)” value is 0.17.

With `CC(C(=O)OC1CC2CCC(C1)N2C)c1ccc(Br)cc1` (configuration not stated) [PG-9 maleate], the “LC3 puncta (log2)” value amounted to 0.116.

Take `Cc1onc(O)c1C[C@H](N)C(=O)O`: the “LC3 puncta (log2)” value amounted to 0.235.

`c1ccc(CC(c2ccccc2)N2CCCCC2)cc1` (configuration not stated) [(?)-1-(1,2-Diphenylethyl)piperidine maleate]: the “LC3 puncta (log2)” value was determined as 0.167.

As for `COc1ccc(CNC(=O)/C=C/c2ccc3[nH]cc(CCN(C)C)c3c2)cc1`, the “LC3 puncta (log2)” value is -0.124.

Turning to `Cc1cc(C)cc(C(=O)OC2C[C@H]3CC[C@@H](C2)N3C)c1` (some centres not stated) [Tropanyl-3,5-dimethylbenzoate], the “LC3 puncta (log2)” value is 0.0365.

`O=C(Cc1ccc(Cl)c(Cl)c1)N1CCCCC1CN1CCCC1` (configuration not stated): the “LC3 puncta (log2)” value came to 0.372.

Take `Oc1ccc2c3c1O[C@H]1c4c(c5ccccc5n4Cc4ccccc4)C[C@@]4(O)C(C2)N(CC2CC2)CC[C@]314` [N-Benzylnaltrindole hydrochloride]: the “LC3 puncta (log2)” value was 0.458.

`Cc1ccc(C[N+](C)(C)C)o1` [5-Methylfurmethiodide]: the “LC3 puncta (log2)” value is -0.0134.
